Experimental data taken from PubChem BioAssay (NCATS).
Results filed as inconclusive are left out. The source made the active and inactive calls. Calls follow the shape of the dose curve; as a rule, active = well fitted curve in the direction sought with a large enough effect; inconclusive = small, poorly fitted or top-dose-only effect, or another doubt; inactive = no such curve, though single readings can be large; an effect the other way counts as inactive or inconclusive.

Columns and labels:
[1] = NS1 protein of Zika virus - qHTS assay to identify small molecule inhibitors in human HEK 293 cells (AID 1347053); also: nearly all actives have a fitted effect of over 55% in size
How it was run: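 HEK 293; 20 h pre-culture, 37 C/5% CO2; cpd 1 h pre-infection; ZIKV MR766, MOI = 0.5, 24 h, 37 C; TR-FRET NS1 readout (two anti-NS1 Abs); norm. to no-virus vs infected.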

[2] = qHTS of pediatric cancer cell lines to identify multiple opportunities for drug repurposing: Primary screen for TC32 cells (AID 1347089); also: nearly all actives have a fitted effect of over 60% in size
How it was run: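 A viability screen of TC32 cells was run over 48 h, with primary MIPE doses spanning 0.78 nM–46 µM and NPC doses 0.59 nM–46 µM. ATP luminescence (CellTiter-Glo) served as the read-out.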

[3] = qHTS of pediatric cancer cell lines to identify multiple opportunities for drug repurposing: Primary screen for DAOY cells (AID 1347090); also: nearly all actives have a fitted effect of over 55% in size
How it was run: (§1)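 Cell viability, CellTiter-Glo luminescence; 500-1,000 cells/well, 8- or 11-point titration, 48 h compound exposure at 37 degrees C, 5% CO2. Controls: DMSO neutral, bortezomib 2.3 µM final as positive.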

[4] = qHTS of pediatric cancer cell lines to identify multiple opportunities for drug repurposing: Primary screen for A673 cells (AID 1347092); also: nearly all actives have a fitted effect of over 45% in size
How it was run: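 Titration-based qHTS on A673 cells: MIPE compounds spanned 11 points (0.78 nM to 46 µM final), NPC compounds 8 points (0.59 nM to 46 µM final). Viability after 48 h was measured by ATP luminescence.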

[5] = qHTS of pediatric cancer cell lines to identify multiple opportunities for drug repurposing: Primary screen for SK-N-MC cells (AID 1347093)
How it was run: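 Metabolically active cells were quantified by ATP-dependent luminescence (CellTiter-Glo, 15 min at room temperature) following 48 h treatment. Cells had been plated at 500-1,000 per well and settled for 5 h beforehand.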

[6] = qHTS of pediatric cancer cell lines to identify multiple opportunities for drug repurposing: Primary screen for BT-37 cells (AID 1347094)
How it was run: (§2)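 Following a 5-hour attachment period, cells at 500-1,000/well received compounds and were cultured for 48 hours. CellTiter-Glo was added and luminescence read to estimate viable, metabolically active cells.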

[7] = qHTS of pediatric cancer cell lines to identify multiple opportunities for drug repurposing: Primary screen for NB-EBc1 cells (AID 1347095)
How it was run: as §2

[8] = qHTS of pediatric cancer cell lines to identify multiple opportunities for drug repurposing: Primary screen for U-2 OS cells (AID 1347096); also: nearly all actives have a fitted effect of over 50% in size
How it was run: (§3)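 Cells (500-1,000/well) rested 5 h, then received compounds for 48 h; metabolically active cells were measured by CellTiter-Glo luminescence. Final concentrations spanned up to 46 µM (MIPE, 11-point) or 0.59 nM-46 µM (NPC, 8-point) in primary screens, 11-point in follow-ups.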

[9] = qHTS of pediatric cancer cell lines to identify multiple opportunities for drug repurposing: Primary screen for BT-12 cells (AID 1347101); also: nearly all actives have a fitted effect of over 25% in size
How it was run: as §3

[10] = qHTS of pediatric cancer cell lines to identify multiple opportunities for drug repurposing: Primary screen for Rh18 cells (AID 1347102); also: nearly all actives have a fitted effect of over 65% in size
How it was run: as §3

[11] = qHTS of pediatric cancer cell lines to identify multiple opportunities for drug repurposing: Primary screen for SJ-GBM2 cells (AID 1347091)
How it was run: as §1

[12] = qHTS of pediatric cancer cell lines to identify multiple opportunities for drug repurposing: Primary screen for Saos-2 cells (AID 1347097); also: nearly all actives have a fitted effect of over 40% in size
How it was run: as §2

[13] = qHTS of pediatric cancer cell lines to identify multiple opportunities for drug repurposing: Primary screen for NB1643 cells (AID 1347099); also: nearly all actives have a fitted effect of over 50% in size
How it was run: as §2

[14] = qHTS of pediatric cancer cell lines to identify multiple opportunities for drug repurposing: Primary screen for LAN-5 cells (AID 1347100)
How it was run: as §3

[15] = qHTS of pediatric cancer cell lines to identify multiple opportunities for drug repurposing: Primary screen for SK-N-SH cells (AID 1347098); also: nearly all actives have a fitted effect of over 65% in size
How it was run: as §3

Measured: Potency
Potency is read from the fitted curve at half-maximal effect.

CCN(CC)CCOc1ccc(C(=C(Cl)c2ccccc2)c2ccccc2)cc1
active: [4] 29.6 µM | [5] 14.8 µM
not listed: [11] | [12] | [13] | [14] | [15]
inactive: all other assays above

CC(=NNC(=S)N1CCC1)c1ccccn1
inactive: [8] | [12]
active: [1] 16.6 µM | [2] 0.0415 µM | [11] 0.0209 µM | [4] 0.0037 µM | [5] 0.0013 µM | [7] 0.0166 µM | [13] 0.001 µM | [14] 0.935 µM | [9] 0.0014 µM

N#CC1(c2ccc(NC(=O)c3cccnc3NCc3ccncc3)cc2)CCCC1
not listed: [3] | [6] | [9] | [12]
inactive: all other assays above

Cc1ccc(C(C)(O)c2nc3ccccc3s2)c(C)c1 (stereo unspecified)
active: [11] 3.32 µM | [4] 2.96 µM | [5] 1.87 µM | [14] 3.72 µM
inactive: [1] | [2] | [8] | [10]

CC[C@@H]1C=C(C)C[C@H](C)C[C@H](OC)[C@H]2O[C@@](O)(C(=O)C(=O)N3CCCC[C@@H]3C(=O)O[C@H](C(C)=C[C@@H]3CC[C@H](Cl)[C@H](OC)C3)[C@H](C)[C@@H](O)CC1=O)[C@H](C)C[C@H]2OC
inactive: [2] | [3] | [8] | [15]
active: [1] 23.5 µM | [5] 11.8 µM | [12] 9.35 µM | [14] 11.8 µM

O=C(O)CCC1CCC(c2cc(F)ccc2F)(S(=O)(=O)c2ccc(Cl)cc2)CC1 (stereo unspecified)
active: [3] 11.8 µM | [4] 1.48 µM | [5] 0.0662 µM | [13] 2.35 µM | [14] 2.35 µM
inactive: [1] | [2] | [7] | [15]

CC1(C)CCC[C@@]2(C)[C@@H]1CC[C@@]1(C)OC(=O)C[C@H]21
active: [5] 8.33 µM
not listed: [7] | [11] | [12]
inactive: all other assays above

CN(C[C@@H]1COCCO1)S(=O)(=O)Nc1ccc2ccc3ncc(-c4cnn(C)c4)cc3c(=O)c2c1
inactive: [1] | [2]
active: [11] 0.372 µM | [4] 7.43 µM | [5] 2.96 µM | [7] 7.43 µM | [15] 17.1 µM | [14] 14.8 µM | [10] 14.8 µM

COC1CCC(N(C(=O)C2CCC(C)CC2)c2cc(C3=CCCCC3)sc2C(=O)O)CC1 (stereo unspecified)
active: [5] 23.5 µM | [13] 23.5 µM
not listed: [7] | [11]
inactive: all other assays above

CCOC(=O)O[C@]1(C(=O)OCCl)CC[C@@H]2[C@H]3CCC4=CC(=O)C=C[C@]4(C)[C@@H]3[C@@H](O)C[C@@]21C
not listed: [3]
inactive: all other assays above

C[C@H](NC(=O)C(=O)Nc1ccccc1C(C)(C)C)C(=O)N[C@@H](CC(=O)O)C(=O)COc1c(F)c(F)cc(F)c1F
active: [4] 23.5 µM | [5] 5.9 µM | [12] 18.7 µM | [13] 9.35 µM
not listed: [3] | [8] | [9] | [14]
inactive: all other assays above

CCc1ccc(C=C2SC(=S)NC2=O)cc1
active: [13] 23.5 µM
not listed: [4] | [7] | [11] | [12]
inactive: all other assays above

O=C(O)C=Cc1ccc(O)c(O)c1
inactive: [1] | [2] | [11] | [10]
active: [4] 11.8 µM | [5] 2.64 µM | [12] 23.5 µM | [15] 24.1 µM | [13] 20.9 µM | [14] 3.72 µM

Cn1cc(C=C2C(=O)Nc3cccnc32)c2ccccc21
not listed: [4] | [5] | [12]
inactive: all other assays above

CC=CCC=CCCC(=O)[C@H]1O[C@@H]1C(N)=O
inactive: [1] | [2] | [3] | [6] | [8] | [15] | [10]
active: [12] 18.7 µM

CC(C)(C)c1cc(C(=O)O)c(NC(=O)Nc2ccc3[nH]ncc3c2)s1
active: [5] 23.5 µM | [13] 23.5 µM
not listed: [3] | [12]
inactive: all other assays above

CC1(C)Cc2c(sc(NC(=S)NC(=O)c3ccccc3)c2C(=O)O)CO1
active: [4] 23.5 µM | [5] 1.66 µM | [13] 5.26 µM
not listed: [3] | [15]
inactive: all other assays above

O=C(Nc1ccccc1-c1cn2c(CN3CCNCC3)csc2n1)c1cnc2ccccc2n1
inactive: [1] | [2] | [8] | [15]
active: [3] 23.5 µM | [4] 18.7 µM | [6] 27.3 µM | [13] 13.2 µM | [14] 20.9 µM | [10] 8.33 µM

NS(=O)(=O)c1cccc2c1C(=O)c1cccc(O)c1C2=O
active: [1] 3.32 µM | [11] 0.59 µM | [4] 0.372 µM | [5] 0.935 µM | [7] 0.833 µM | [8] 0.59 µM | [15] 30.4 µM | [13] 1.05 µM | [14] 1.05 µM | [10] 0.743 µM
inactive: [2]

O=C(Nc1ccccc1Br)N[C@@H]1CCN(c2ccc(C(F)(F)F)cn2)C1
active: [3] 11.8 µM | [12] 18.7 µM
inactive: [1] | [2] | [8] | [10]

CC=CC(=O)N(CC)c1ccccc1C
inactive: [1] | [2] | [11] | [4] | [5] | [8] | [10]
active: [7] 14.8 µM

O=C1NC(=O)C(=Cc2ccc3c(c2)OC(F)(F)O3)S1
inactive: [1] | [2] | [10]
active: [5] 3.32 µM | [15] 12.1 µM

NC(=O)NN=Cc1ccc([N+](=O)[O-])o1
not listed: [3] | [4] | [9] | [12] | [13] | [14]
inactive: all other assays above

COc1ccc(C2Sc3ccccc3N(CCN(C)C)C(=O)C2OC(C)=O)cc1 (stereo unspecified)
inactive: [1] | [2] | [11] | [6] | [7] | [8] | [9] | [10]

O=C(O)Cc1cccc2ccccc12
not listed: [2]
inactive: all other assays above

CO[C@H]1C[C@@H]2CC[C@@H](C)[C@@](O)(O2)C(=O)C(=O)N2CCCC[C@@H]2C(=O)O[C@H]([C@H](C)C[C@@H]2CC[C@H](OP(C)(C)=O)[C@H](OC)C2)CC(=O)[C@H](C)C=C(C)[C@@H](O)[C@@H](OC)C(=O)[C@H](C)C[C@H](C)C=CC=CC=C1C
inactive: [1] | [3] | [4] | [8] | [15] | [13]
active: [9] 27.3 µM

NS(=O)(=O)c1ccc(NC2=CC(=O)c3ccccc3C2=O)cc1
active: [5] 10.5 µM | [12] 11.8 µM | [15] 30.4 µM | [13] 18.7 µM | [9] 1.09 µM
inactive: [1] | [3] | [11] | [8]

C=C1C(=O)[C@@]23C(CC[C@@H]1[C@H]2O)[C@@]12CO[C@]3(O)[C@@H](O)[C@@H]1C(C)(C)CC[C@@H]2O (stereo partly specified)
active: [1] 9.35 µM | [3] 2.35 µM | [11] 8.33 µM | [4] 3.72 µM | [5] 1.66 µM | [7] 2.09 µM | [8] 14.8 µM | [15] 15.2 µM | [13] 1.48 µM | [14] 1.66 µM | [9] 3.43 µM | [10] 9.35 µM

OC[C@H]1O[C@@H](n2cnc3c2NC=NC[C@@H]3O)C[C@H]1O
not listed: [3] | [4] | [5] | [13]
inactive: all other assays above

COc1cccc([C@@H](C)NCCCc2ccccc2Cl)c1
inactive: [1] | [2] | [8] | [12] | [14] | [10]
active: [5] 11.8 µM | [13] 20.9 µM
